“And” between values parts separate entries of the source, which are not always exact repeats. Equal values may be shown once. Records with an inconclusive call do not appear. The source made the active and inactive calls. Unless noted, calls follow the shape of the full dose curve.
What was measured:
[1] = qHTS Assay for Lipid Storage Modulators (AID 1519); conditions: Drosophila S3 cells, BODIPY lipid droplet/cell ratio, laser cytometry, cells loaded with oleic acid; as to activity change, negative = inhibition: % is scaled to controls: 0 for no effect and ±100 for the full control effect
How it was run: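 Cells seeded at 5,000 per well were treated with compounds over a concentration series and loaded with oleic acid (400 uM, as added). Lipid droplet fluorescence (488 nm excitation, 500-530 nm channel) was read by laser-scanning cytometry and normalized to 20 uM Triacsin C.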

[2] = molecular target: alpha-glucosidase (Oryza sativa, rice) (UniProt Q653V4); assay: Counterscreen for Glucocerebrosidase Inhibitors: qHTS Assay for Rice alpha-Glucosidase at pH 5.0 (AID 997; active = well fitted curve in the direction sought with a large enough effect; an effect the other way counts as inactive or inconclusive;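 also: 0% = full activity with enzyme and -100% = basal without enzyme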); conditions: rice alpha-glucosidase enzyme activity; series mostly up to 76.9 µM
How it was run: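 Rice alpha-glucosidase (4 nM final) with 400 uM 4-methylumbelliferyl-alpha-D-glucopyranoside in citrate buffer pH 5.0, 20 min at room temperature, stopped at pH 10; fluorescence 365/440 nm, compounds 0.7 nM–77 uM, AC50 from Hill fits.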

[3] = molecular target: DNA repair nuclease/redox regulator APEX1 (Homo sapiens) (UniProt P27695); assay: qHTS Validation Assay for Inhibitors of the Human Apurinic/apyrimidinic Endonuclease 1 (APE1) (AID 1705; active = well fitted curve in the direction sought with a large enough effect; an effect the other way counts as inactive or inconclusive;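 also: TAMRA fluorescence gain over two minutes as APE1 cuts a quenched THF abasic duplex; % is scaled to controls: 0 for no effect and ±100 for the full control effect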); conditions: purified APE1 endonuclease activity, fluorescence, titration; series mostly up to 57.1 µM
Description: Assay Provider: David M. Wilson, III, National Institute on Aging, NIH
Screening Center PI: Austin, C.P.
Screening Center: NIH Chemical Genomics Center [NCGC]
The apurinic/apyrimidinic endonuclease APE1 is the primary mammalian enzyme responsible for the removal of abasic (or AP) sites in DNA and functions centrally in the base excision DNA repair (BER) pathway. […] Thus, targeting APE1 could improve the efficacy of current treatment paradigms by promoting selective sensitization or protection of diseased and normal cells, respectively.
Inhibition of APE1 activity was screened by utilizing double-stranded short substrate containing tetrahydrofuran (THF) abasic site labeled with rhodamine-type fluorophore (TAMRA) at the 5'-end and with non-fluorescent Black Hole Quencher-2 (BHQ-2) at the opposing 3'-end. An increase in the fluorescence intensity due to incision of the abasic site by APE1 was used to measure the enzyme activity.
1. […]
Three uL of enzyme were dispensed to 1536-well Greiner black solid bottom plates. […] The plates were immediately transferred into ViewLux High-throughput CCD imager (Perkin-Elmer) in order to measure the reaction progress in kinetic mode (three reads every 60 seconds) using 525 nm excitation and 598 nm emission fluorescence protocol. The fluorescence intensity difference between the third and the first time points was used to compute reaction progress.

[4] = Counterscreen for APE1 Inhibitors: Fluorescent Dye Displacement Validation Assay (AID 1707; active = well fitted curve in the direction sought with a large enough effect; an effect the other way counts as inactive or inconclusive;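 also: plate controls were ThO with dsDNA and no compound for no effect and ThO without dsDNA for full effect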); conditions: fluorescent dye displacement from DNA; series mostly up to 57.1 µM
How it was run: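 ThO 250 nM + dsDNA 50 nM (THF abasic site, 5'-TAMRA), Tris-HCl pH7.5/50mM NaCl/2 mM MgCl2/0.01% Tween-20; compounds pin-transferred; ex 480/em 540 nm endpoint. Neutral = no compound; no-DNA ThO wells = negative control.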

[5] = molecular target: Endonuclease 4 (Escherichia coli (strain K12)) (UniProt P0A6C1); assay: Counterscreen for APE1 Inhibitors: qHTS Validation Assay for Inhibitors of Endonuclease IV (AID 1708; active = well fitted curve in the direction sought with a large enough effect; an effect the other way counts as inactive or inconclusive; also: % is scaled to controls: 0 for no effect and ±100 for the full control effect); conditions: E. coli endonuclease IV, DNA cleavage fluorescence; series mostly up to 57.1 µM
How it was run: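 Cleavage of a quenched abasic-site DNA duplex (50 nM, 5'-TAMRA, 3'-BHQ-2) by 2 nM enzyme is followed as fluorescence increase. Compounds are preincubated with enzyme 15 min at room temperature before substrate addition.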

[6] = qHTS for differential inhibitors of proliferation of Plasmodium falciparum line 7G8 (AID 1815; active = well fitted curve in the direction sought with a large enough effect; an effect the other way counts as inactive or inconclusive;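 also: parasite growth measured after three days of incubation; plate controls were vehicle wells for no effect and reference inhibitor wells for full effect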); conditions: Plasmodium falciparum 7G8 proliferation inhibition; series mostly up to 28.7 µM
[7] = Cell Viability - LYMP2-026 (AID 989; active = well fitted curve in the direction sought with a large enough effect; an effect the other way counts as inactive or inconclusive; also: % is scaled to controls: 0 for no effect and ±100 for the full control effect; nearly all actives have a fitted effect of over 50% in size); conditions: LYMP2-026 lymphoblastoid cell viability, qHTS; series mostly up to 92.2 µM
How it was run: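 Human lymphoblastoid cells (2500/well) in complete medium were preincubated 5 hr at 37 C, then exposed to compounds for 24 hr at 37 C. Cellular ATP was read by CellTiter-Glo luminescence; AC50 from Hill-equation fits of concentration-response data.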

[8] = Cell Viability - LYMP1-002 - Assay at 24 hr (AID 993; active = well fitted curve in the direction sought with a large enough effect; an effect the other way counts as inactive or inconclusive; also: % is scaled to controls: 0 for no effect and ±100 for the full control effect); conditions: LYMP1-002 lymphoblastoid cells viability; series mostly up to 92.2 µM
How it was run: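 Human lymphoblastoid LYMP1-002 cells, 2500/well in complete medium, were treated with compounds for 24 h at 37 C; intracellular ATP was read by CellTiter-Glo luminescence. AC50 values came from Hill-equation fits of qHTS concentration-response data.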

[9] = Cell Viability - LYMP1-002 - Assay at 40 hr (AID 994; active = well fitted curve in the direction sought with a large enough effect; an effect the other way counts as inactive or inconclusive;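 also: 0% = DMSO only and full inhibition = 92 µM tetraoctylammonium bromide; nearly all actives have a fitted effect of over 60% in size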); conditions: LYMP1-002 lymphoblastoid cell viability; series mostly up to 92.2 µM
How it was run: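 Human lymphoblastoid cells, 2500/well in complete medium, were preincubated 5 hr at 37 C, then exposed to compounds for 40 hr at 37 C. Intracellular ATP was read by CellTiter-Glo luminescence after 30 min at room temperature; AC50 from Hill-equation fits.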

[10] = molecular target: Alpha-galactosidase A (Homo sapiens) (UniProt P06280); assay: Counterscreen for Glucocerebrosidase Inhibitors: qHTS Assay for Human alpha-Galactosidase at pH 4.5 (AID 992; active = well fitted curve in the direction sought with a large enough effect; an effect the other way counts as inactive or inconclusive; also: 0% is about no effect); conditions: purified enzyme, fluorogenic substrate; series mostly up to 76.9 µM
How it was run: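 Read-out is 4-methylumbelliferone fluorescence (365 nm excitation, 440 nm emission) after a pH 10 NaOH/glycine stop. Reactions held 2 nM enzyme and 80 uM substrate at pH 4.5 for 20 min at room temperature.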

[11] = measured here: cell count channel max response
[12] = measured here: lipid channel max response

DNA repair nuclease/redox regulator APEX1 (Homo sapiens), sequence (P27695 whole entry, looked up): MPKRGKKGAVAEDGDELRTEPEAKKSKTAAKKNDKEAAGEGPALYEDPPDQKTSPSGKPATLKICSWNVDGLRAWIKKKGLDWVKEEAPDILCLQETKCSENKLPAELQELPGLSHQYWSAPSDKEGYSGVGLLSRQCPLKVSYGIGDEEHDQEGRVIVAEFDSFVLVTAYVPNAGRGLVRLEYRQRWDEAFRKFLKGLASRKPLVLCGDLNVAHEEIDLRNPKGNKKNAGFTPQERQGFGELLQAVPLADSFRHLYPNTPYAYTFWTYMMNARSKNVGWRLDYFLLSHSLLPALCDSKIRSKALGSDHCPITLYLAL
Alpha-galactosidase A (Homo sapiens), sequence (P06280 whole entry, looked up): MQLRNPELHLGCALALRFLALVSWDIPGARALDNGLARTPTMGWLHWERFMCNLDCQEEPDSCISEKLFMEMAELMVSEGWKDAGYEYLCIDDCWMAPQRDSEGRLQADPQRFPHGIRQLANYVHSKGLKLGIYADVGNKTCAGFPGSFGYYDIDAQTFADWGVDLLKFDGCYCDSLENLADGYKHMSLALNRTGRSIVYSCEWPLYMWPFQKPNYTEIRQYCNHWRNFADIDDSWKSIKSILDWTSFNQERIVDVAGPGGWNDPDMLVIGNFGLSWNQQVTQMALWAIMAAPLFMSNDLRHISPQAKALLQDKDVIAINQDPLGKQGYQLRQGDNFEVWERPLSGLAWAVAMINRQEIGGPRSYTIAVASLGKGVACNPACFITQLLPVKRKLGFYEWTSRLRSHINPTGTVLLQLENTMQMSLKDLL

COc1cc2c(cc1O)CCC1C2CC[C@@]2(C)C1CC[C@@H]2O (stereo partly drawn)
activity change, negative = inhibition ([1]; at 57.5 µM (top of the series)): -1.86% (inactive)
max response [1, 11]: 18.4%
max response [1, 12]: 18.6%

CN(C)CC[C@H](c1ccc(Cl)cc1)c1ccccn1
outcome [2]: inactive
activity change, negative = inhibition ([1]; at 25.7 µM (top of the series)): -0.988% (inactive)
max response [1, 11]: 4.39%
max response [1, 12]: 4.57%

Nc1nc2c(c(=O)[nH]1)N(C=O)[C@H](CNc1ccc(C(=O)N[C@@H](CCC(=O)O)C(=O)O)cc1)CN2
activity change, negative = inhibition ([1]; at 25.7 µM (top of the series)): -2.58% (inactive)
max response [1, 11]: -9.43%
max response [1, 12]: -11.6%

N=c1ccn2c(n1)O[C@H]1[C@@H](O)[C@@H](CO)O[C@H]12
outcome [3]: inactive
outcome [4]: inactive
outcome [5]: inactive
outcome [6]: inactive

Oc1cc2c(cc1O)C1c3ccc(O)c(O)c3OCC1(O)C2 (stereo not drawn)
activity change, negative = inhibition ([1]; at 57.5 µM (top of the series)): 6.13% (inactive)
max response [1, 11]: -4.57%
max response [1, 12]: 5.65%

O=c1c(O)c(-c2ccc(O)c(O)c2)oc2cc(O)ccc12
activity change, negative = inhibition ([1]; at 57.5 µM (top of the series)): 4.11% (inactive)
max response [1, 11]: -27.3%
max response [1, 12]: -24.1%

COc1ccc([C@@H]2CNC(=O)C2)cc1OC1CCCC1
activity change, negative = inhibition ([1]; at 25.7 µM (top of the series)): -2.44% (inactive)
max response [1, 11]: -4.18%
max response [1, 12]: -7.27%

C[C@@]12C(=O)OC(=O)[C@@]1(C)C1CCC2O1
activity change, negative = inhibition ([1]; at 57.5 µM (top of the series)): -13.3% (inactive)
max response [1, 11]: -9.65%
max response [1, 12]: -21.9%

Cc1cc(O)c2c(c1)C(=O)c1cccc(O)c1C2=O
outcome [7]: inactive
outcome [8]: inactive
outcome [9]: inactive
activity change, negative = inhibition ([1]; at 57.5 µM (top of the series)): 5.96% (inactive) and -4.1% (inactive)
max response [1, 11]: 3.86% and 2.84%
max response [1, 12]: 13.4% and 1.16%

c1coc(CNc2ncnc3nc[nH]c23)c1
activity change, negative = inhibition ([1]; at 25.7 µM (top of the series)): 1.26% (inactive)
activity change, negative = inhibition ([1]; at 57.5 µM (top of the series)): 6.17% (inactive)
max response [1, 11]: -19.4% and 15.6%
max response [1, 12]: -19.1% and 25.8%

CC(Cc1ccc(O)c(O)c1)(NN)C(=O)O (stereo not drawn)
activity change, negative = inhibition ([1]; at 57.5 µM (top of the series)): 4.17% (inactive)
max response [1, 11]: 0.886%
max response [1, 12]: 8.76%

OCC(O)C(O)C(O)CO (stereo not drawn)
activity change, negative = inhibition ([1]; at 57.5 µM (top of the series)): -0.297% (inactive) and 2.14% (inactive)
max response [1, 11]: 13.1% and 19.4%
max response [1, 12]: 16.9% and 22.3%

Cc1ccc(O)c(C(CCN(C(C)C)C(C)C)c2ccccc2)c1 (stereo not drawn)
activity change, negative = inhibition ([1]; at 57.5 µM (top of the series)): 7.57% (inactive)
max response [1, 11]: 3.1%
max response [1, 12]: 8.45%

COc1ccc2c(c1OC)C(=O)OC2[C@H]1c2c(cc3c(c2OC)OCO3)CCN1C (stereo partly drawn)
outcome [10]: inactive
outcome [2]: inactive
activity change, negative = inhibition ([1]; at 25.7 µM (top of the series)): 0.244% (inactive)
max response [1, 11]: -11.8%
max response [1, 12]: -9.72%

CN(N=O)C(=O)N[C@H]1C(O)OC(CO)[C@@H](O)[C@H]1O (stereo partly drawn)
activity change, negative = inhibition ([1]; at 57.5 µM (top of the series)): -2.09% (inactive)
max response [1, 11]: 10.4%
max response [1, 12]: 8.35%

Source: PubChem BioAssay (NCATS)
